Experimental data as given in the supplement of paper PMC6555819.

Test system: LXRb homodimer (NR concentration 270 nM)
Test: PBM binding z-score (relative to random genomic background probes); higher = stronger binding; sequences stand for … in GC…GCGATTGACAGCGTAGAATGAAGG
Method in brief: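 Binding buffer was PBS pH 7.4 with 2% milk, 0.02% Triton X-100, 1 mM DTT, 0.2 mg/mL BSA and 0.4 mg/ml salmon testes DNA. In it, ligand-free nuclear receptor dimers were incubated 1 h on custom Agilent 4×180K protein-binding microarrays carrying double-stranded probes. Antibodies against each partner (one per run) detected binding, and z-scores were calculated against random background probes after regression normalization of scanned fluorescence.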

Sequence | PBM binding z-score
TCATATAGGTAAACAGGTGAAACTCCGTAAGTTA | -0.264
TCTAGCAAGCCAGAGGGTCACTCAAGAGGTACGG | -1.21
ACAGACCGGTGAGTGAAGGTAACTCAGCTGGACG | -0.849
CCGACTGGGGCAAGATTACCATAACGCACAGCCA | -1.17
GGAACGAGGGCAAAGTCGATAGCATCTGTCGACG | -0.476
ACTATCAGTTGAGACGAGGGCAACCGATAGGTTG | -0.0586
AATACACGGTCACTAGGCCAGAGTAGGTACGAAT | 0.449
TCTCGGAGGACACGAGAGGTCAGAGCTCGACATC | -0.47
ACAGACAGGTGATGAACGTAACTCAGGCTATCAT | -0.49
ATACCAAGGTGATCGTGAGGTCGTTGTTACTAAC | 0.361
GCTACCAGGCCATTTGGGTCACTCAATGACGGGC | -0.419
TCGAGTCGGTTACCAATGGGGCATTCAGCTTTCT | -0.784
TATCGGAGGACACGAAGGTCAGAGCTTTCCAGAG | -0.0992
ATCGAAAGGTCGTTAGGTGAGTATACAGAAAGGC | 1.11
AGTCAAAGTTCATCTAGGTAACGTACGATATGCT | 1.59
ACAGACAGGTGATTAAGGTAACTCAGGCTATCAT | -0.205
AGTCAAAGTTCACTAGGTAACGTATGATTCAGCT | 1.09
TCTAATAGTTGAAGGGCAACCGACGAGTCCGTTT | -0.0774
GCTAGCAGGCCTTTTGGGTCACTCAATGACGGGC | -1.11
GCTTACGGGTCAAAGGTTATATCATGAATAGAAT | 1.03
TCTAGTTGCTCACGGAGGTCACACACGACGGGTA | 0.53
CTCGAAAGATCGTGCTCAGGTGAGTATACCAAAC | -0.402
